From PubChem BioAssay (NCATS)
Results filed as inconclusive are left out. Entries that show only a call come without a potency. The source made the active and inactive calls. The call rests on the fitted dose curve; in most records, active means well fitted curve in the direction sought with a large enough effect; inconclusive means small, poorly fitted or top-dose-only effect, or another doubt; inactive means no such curve, though single readings can be large; an effect the other way counts as inactive or inconclusive.

Legend:
[1] = target: Metallo-beta-lactamase type 2 (Klebsiella pneumoniae) (UniProt C7C422); test: qHTS to identify inhibitors of the New Delhi Metallo-beta-lactamase (NDM): assay validation screen against the NCATS LOPAC Collection (AID 1794843);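 further: nitrocefin turnover by NDM-1 measured as 485 nm absorbance at plateau; series mostly up to about 38 µM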
Summary of the method: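 Enzyme 2 nM final, 50 mM HEPES pH 7.0, 1 uM ZnSO4, 0.01% Tween20; cpds in DMSO, preincub w/ enzyme; + nitrocefin (50 uM stock); A485 at plateau; no-enzyme column as blank.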

[2] = target: Glutathione peroxidase 1 (Homo sapiens) (UniProt P07203); test: Primary qHTS Assay for Inhibitors of Recombinant Selenoprotein Glutathione Peroxidase 1 (GPX1) (AID 1845191); further: nearly all actives have a fitted effect of over 65% in size
Summary of the method: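 10 nM GPX1 + cpd, 30 min RT; start w/ 1 mM GSH, 0.5 mM cumene hydroperoxide, 0.5 mM NADPH, 100 nM GR, 0.01% BSA; buffer 50 mM Tris-HCl pH 7.5, 2 mM EDTA, 150 mM NaCl; Fl 340/450, 0 & 15 min.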

[3] = target: Phospholipid hydroperoxide glutathione peroxidase GPX4 (Homo sapiens) (UniProt P36969); test: Primary qHTS Assay for Inhibitors of Recombinant Selenoprotein Glutathione Peroxidase 4 (GPX4) (AID 1845192); further: nearly all actives have a fitted effect of over 65% in size; further: potency means the concentration at half of the fitted maximal effect
Summary of the method: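 NADPH consumption, followed by fluorescence at 340/450 nm between 0 and 15 min, reports GPX4 activity via coupled glutathione reductase (100 nM). Enzyme 200 nM was pre-exposed to compound 30 min; 0.5 mM cumene hydroperoxide and 1 mM GSH served as substrates.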

Chain of Phospholipid hydroperoxide glutathione peroxidase GPX4 (Homo sapiens) (P36969 whole entry, looked up): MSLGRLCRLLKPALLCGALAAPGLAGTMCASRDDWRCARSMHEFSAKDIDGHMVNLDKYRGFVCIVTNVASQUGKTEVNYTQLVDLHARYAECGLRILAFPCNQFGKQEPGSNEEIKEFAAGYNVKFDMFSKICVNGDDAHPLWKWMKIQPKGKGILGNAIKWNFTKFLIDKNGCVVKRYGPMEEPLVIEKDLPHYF
Chain of Metallo-beta-lactamase type 2 (Klebsiella pneumoniae) (C7C422 whole entry, looked up): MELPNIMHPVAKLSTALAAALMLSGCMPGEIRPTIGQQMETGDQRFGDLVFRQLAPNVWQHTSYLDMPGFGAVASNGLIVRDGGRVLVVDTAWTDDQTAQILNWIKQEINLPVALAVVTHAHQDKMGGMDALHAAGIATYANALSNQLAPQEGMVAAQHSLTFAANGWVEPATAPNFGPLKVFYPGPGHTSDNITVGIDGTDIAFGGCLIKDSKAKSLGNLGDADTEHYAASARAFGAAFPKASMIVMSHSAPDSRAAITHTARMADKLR
Chain of Glutathione peroxidase 1 (Homo sapiens) (P07203 whole entry, looked up): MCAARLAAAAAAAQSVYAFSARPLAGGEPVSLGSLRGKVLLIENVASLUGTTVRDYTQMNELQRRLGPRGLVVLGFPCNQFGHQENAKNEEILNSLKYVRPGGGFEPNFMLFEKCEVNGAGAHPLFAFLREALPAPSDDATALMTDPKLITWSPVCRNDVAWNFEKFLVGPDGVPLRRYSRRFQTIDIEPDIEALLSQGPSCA

Structure (SMILES)	Potency [1]	Potency [2]	Potency [3]
Nc1ccc2c3c(cccc13)C(=O)NC2=O	inactive	inactive	inactive
Nc1nc2c(nc(Br)n2C2OC3COP(=O)(O)O[C@@H]3C2O)c(=O)[nH]1 (stereo partly specified)	inactive	inactive	inactive
O=C(O)Cc1ccc(O)c(O)c1	inactive	inactive	inactive
O=c1onc2cnc3ccccc3n12	inactive	inactive	inactive
CCCCCCCCCCCCCCC[C@H](O)[C@H](N)CO	inactive	inactive	inactive
O=c1ccc2c(OCCCCc3ccccc3)c3ccoc3cc2o1	inactive	inactive	inactive
CSC(=N)N	inactive	inactive	inactive
OC[C@H]1NC[C@@H](O)[C@@H]1O	inactive	inactive	inactive
Oc1ccc(Cn2cc[nH]c2=S)cc1	inactive	inactive	inactive
CCCC[C@@]1(C2CCCC2)Cc2cc(OCC(=O)O)c(Cl)c(Cl)c2C1=O	inactive	inactive	inactive
COc1cc(N)c(Cl)cc1C(=O)OCCN1CCCCC1	inactive	inactive	inactive
CC(N)(Cc1ccc(O)cc1)C(=O)O (stereo unspecified)	inactive	inactive	inactive
COc1ccccc1N1CCN(CCCNc2c(C)c(=O)n(C)c(=O)n2C)CC1	inactive	inactive	inactive
O=c1[nH]c2ccccc2c2ccccc12	inactive	inactive	inactive
O=C(O)Cc1c[nH]c2ccc(O)cc12	inactive	inactive	inactive
CCCc1c(OCCCOc2ccc(OCC(=O)O)cc2)ccc(C(C)=O)c1O	inactive	inactive	inactive
CC#CCOC(=O)c1c(C)nc2sc3c(c2c1N)CCC(O)C3 (stereo unspecified)	inactive	inactive	inactive
Fc1ccc(CN(C2=NCCN2)c2c(Cl)cccc2Cl)cc1	inactive	inactive	inactive
c1ccc2c(c1)CC(N1CCN(c3cccc4c3OCCO4)CC1)C2	inactive	inactive	inactive
CNCCNS(=O)(=O)c1cccc2cnccc12	inactive	inactive	inactive
CCSC(=N)N	inactive	inactive	inactive
CC[N+](CC)(CC)CC(=O)Nc1c(C)cccc1C	inactive	inactive	inactive
CCN(CC)CCOC(=O)c1cc(Cl)c(N)cc1OC	inactive	inactive	inactive
Nc1ncnc2c1nc(Br)n2C1OC2COP(=O)(O)O[C@@H]2C1O (stereo partly specified)	inactive	inactive	inactive

Structure (SMILES)	Potency [1]	Potency [2]	Potency [3]
CC(C)NCC(O)COc1ccc(CC(N)=O)cc1 (stereo unspecified)	inactive	inactive	inactive
CC(C)C[C@H](NC(=O)C1OC1C(=O)O)C(=O)NCCCCN=C(N)N (stereo partly specified)	inactive	inactive	inactive
NCCCCN	inactive	inactive	inactive
COc1ccc2c(c1)CCC1C2CC[C@@]2(C)C1CC[C@@H]2NCCCCCCN1C(=O)C=CC1=O (stereo partly specified)	inactive	inactive	inactive
COC(=O)C(C)(N)Cc1ccc(O)cc1 (stereo unspecified)	inactive	inactive	inactive
Cc1ccc([N+](=O)[O-])cc1S(=O)(=O)N(C)C	inactive	inactive	inactive
CC(=O)SC1CC2=CC(=O)CC[C@]2(C)C2CC[C@@]3(C)C(CC[C@@]34CCC(=O)O4)C12 (stereo partly specified)	inactive	inactive	inactive
C[C@H]1CC2C3CCC4=CC(=O)C=C[C@]4(C)[C@@]3(Cl)[C@@H](O)C[C@]2(C)[C@@]1(O)C(=O)CO (stereo partly specified)	inactive	inactive	inactive
N[C@@H](CS(=O)O)C(=O)O	inactive	inactive	inactive
NC1(C(=O)O)CCc2cc(C(=O)O)ccc21 (stereo unspecified)	inactive	inactive	inactive
Cc1cccc(C(=O)NCN2CCN(c3ccccc3C#N)CC2)c1	inactive	–	inactive
COC1(C2=NCCN2)COc2ccccc2O1 (stereo unspecified)	inactive	–	inactive
O=C(O)c1cccnc1C(=O)O	inactive	inactive	inactive
Cc1nc(N=Nc2ccc(C(=O)O)cc2)c(COP(=O)(O)O)c(C=O)c1O	inactive	–	inactive
[N-]=[N+]=Nc1ccc(C(=O)CSC[C@H](NC(=O)CC[C@H](N)C(=O)O)C(=O)NCC(=O)O)cc1	inactive	–	inactive
CN1C2CCC1CC(OC(c1ccccc1)c1ccccc1)C2 (stereo unspecified)	inactive	inactive	inactive
OC[C@H]1O[C@H](n2cnc3c(N[C@H]4CCC[C@@H]4O)ncnc32)[C@H](O)[C@@H]1O	inactive	inactive	inactive
OCC1NCC(O)C(O)C1O (stereo unspecified)	inactive	inactive	inactive
Cc1nc(N=Nc2ccc(S(=O)(=O)O)cc2S(=O)(=O)O)c(COP(=O)(O)O)c(C=O)c1O	inactive	inactive	inactive
NC(=Nc1ccccc1)NC(=O)c1nc(Cl)c(N)nc1N	inactive	–	inactive
COc1cc(/C=C(\C#N)C(=O)c2ccc(O)c(O)c2)cc(I)c1O	inactive	inactive	inactive
O=C1C2C=CC=CC2=NC(=S)N1CCN1CCC(=C(c2ccc(F)cc2)c2ccc(F)cc2)CC1 (stereo unspecified)	inactive	–	inactive
CCCCOc1cc(CC2CNC(=O)N2)ccc1OC (stereo unspecified)	inactive	inactive	inactive
O=C1Cc2c([nH]c3ccc(Br)cc23)-c2ccccc2N1	inactive	inactive	inactive

Structure (SMILES)	Potency [1]	Potency [2]	Potency [3]
COc1ccccc1N1CCN(CCCCN2C(=O)c3ccccc3C2=O)CC1	inactive	–	inactive
COc1cc2c(CCNC(C)=O)c[nH]c2cc1O	inactive	inactive	inactive
CC(C)(C)c1cc(/C=C(\C#N)C(N)=S)cc(C(C)(C)C)c1O	inactive	–	inactive
NCCC1CCCC(CCN)N1 (stereo unspecified)	inactive	inactive	inactive
NC1(C(=O)O)CCCCC1	inactive	–	inactive
C=CCn1c(=O)c2c(nc(-c3ccc(S(=O)(=O)O)cc3)n2C)n(C)c1=O	inactive	–	inactive
CCCCCCCCCCC(C)(C)C(=O)Nc1c(OC)cc(OC)cc1OC	inactive	inactive	inactive
N[C@@H](Cc1ccc(O)c(I)c1)C(=O)O	inactive	inactive	inactive
COc1ccc(C(=O)NCc2cccnc2)cc1C(=O)NCc1cccnc1	inactive	inactive	inactive
Cn1cc(C(=O)OCC2CCN(CCNS(C)(=O)=O)CC2)c2ccccc21	inactive	–	inactive
C=CCN1CCc2c(cc(O)c(O)c2Br)[C@@H](c2ccccc2)C1	inactive	–	inactive
c1ccc(C2CN3CCSC3=N2)cc1 (stereo unspecified)	inactive	inactive	inactive
CC(N)=NCCCC[C@@H](N)C(=O)O	inactive	–	inactive
C[C@@H](NCCc1ccc(O)cc1)[C@@H](O)c1ccc(O)cc1	inactive	–	inactive
COc1ccc2c(c1)c(CC(=O)O)c(C)n2Cc1ccc(Cl)cc1	inactive	–	inactive
CNC(=O)c1cc2c(cn1)[nH]c1ccccc12	inactive	inactive	inactive
C[C@](Cc1ccc(O)c(O)c1)(NN)C(=O)O	inactive	–	inactive
COc1ccc(NC(=O)c2ccc(-c3ccc(-c4noc(C)n4)cc3C)cc2)cc1N1CCN(C)CC1	inactive	–	inactive
Cc1ccc2c(c1)C(N1CCN(C)CC1)=Nc1cccnc1N2	inactive	inactive	inactive
Nc1nc2c(cnn2CCc2ccccc2)c2nc(-c3ccco3)nn12	inactive	–	inactive
CC[C@H](NC(=O)c1c(C)c(-c2ccccc2)nc2ccccc12)c1ccccc1	inactive	inactive	inactive
COC(=O)C(N)Cc1ccc(Cl)cc1 (stereo unspecified)	inactive	inactive	inactive
CCCCC[C@H](CC(=O)NO)C(=O)N[C@H](C(=O)N1CCC[C@H]1CO)C(C)C	inactive	inactive	inactive
O=C(O)C1CCCNC1 (stereo unspecified)	inactive	–	inactive

Structure (SMILES)	Potency [1]	Potency [2]	Potency [3]
O=C1NC(=O)c2cc(Nc3ccccc3)c(Nc3ccccc3)cc21	inactive	–	inactive
N[C@H]1CONC1=O	inactive	–	inactive
CCOC(=O)C12CC1/C(=N/O)c1ccccc1O2 (stereo unspecified)	inactive	–	inactive
CCCn1c(=O)c2[nH]c(-c3ccc(S(=O)(=O)O)cc3)nc2n(CCC)c1=O	inactive	–	11.2 µM (active)
C=CC1(C)CC(=O)C2(O)C(C)(O1)C(OC(C)=O)C(O)C1C(C)(C)CCC(O)C12C (stereo unspecified)	–	inactive	inactive
O=c1[nH]c(=O)c2nc3ccccc3nc2[nH]1	inactive	–	inactive
NC(C(=O)N[C@@H]1C(=O)N2C(C(=O)O)=C(Cl)CS[C@H]12)c1ccccc1 (stereo partly specified)	inactive	–	inactive
C/C(=C\c1ccc(C(=O)O)cc1)c1ccc2c(c1)C(C)(C)CCC2(C)C	inactive	–	inactive
O=C(N[C@@H](Cc1ccccc1)C(=O)CCl)OCc1ccccc1	–	inactive	inactive
N[C@@H](CCC(=O)N[C@H](CSN=O)C(=O)NCC(=O)O)C(=O)O	–	inactive	inactive
O=c1[nH]c(=S)[nH]c(-c2ccccc2)c1Cc1c(O)ccc2ccccc12	–	inactive	inactive
CC(C)NC[C@H](O)COc1cccc2ccccc12	–	inactive	–
CCCCCCCCCCCCCCCCCCOC[C@H](COP(=O)([O-])OCC[N+](C)(C)C)OC	inactive	–	inactive
CC(N)(Cc1ccc(O)c(O)c1)C(=O)O (stereo unspecified)	–	inactive	inactive
CCCCCCC(=O)OC1CC(C)(C)NC(C)(C)C1	inactive	–	inactive
Oc1cc2c(cc1O)C(c1ccccc1)CNCC2 (stereo unspecified)	inactive	–	inactive
CN[C@H](CC(=O)O)C(=O)O	–	–	inactive
O=C1OC(=O)C2C3CCC(O3)C12 (stereo unspecified)	–	inactive	inactive
COc1cc(CNC(=O)CCCCCCC(C)C)ccc1O	inactive	–	inactive
CCCCCCCC/C=C\CCCCCCCC(=O)NCCc1ccc(O)c(O)c1	inactive	–	inactive
CCN(CC)CCCCCCCCOC(=O)c1cc(OC)c(OC)c(OC)c1	inactive	–	inactive
CN1CCN(c2nc3cc(C(F)(F)F)ccc3n3cccc23)CC1	–	inactive	inactive
CSc1nc(N)c2ncn([C@@H]3O[C@H](COP(=O)(O)OP(=O)(O)O)C(O)[C@H]3O)c2n1 (stereo partly specified)	–	inactive	inactive
